# Sampled rows, rich in hits. Any-hit rate of the full collection: about 2.5%.
# L3MBTL1 block = qHTS Assay for the Inhibitors of L3MBTL1 | Lethal(3)malignant brain tumor-like protein 1 (Homo sapiens), Q9Y468 | AlphaScreen L3MBTL1–H3K9me1 peptide binding | Potency, µM (series often up to 57.1 µM), for the others: at the highest dose activity, negative = inhibition, usual class: inhibitors | 230,000 tested, 0.66% active | AID 485360, 2010; also: potency is read from the fitted curve at half-maximal effect; % is scaled to controls: 0 for no effect and ±100 for the full control effect; nearly all actives have a fitted effect of over 60% in size
#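 Displacement of a biotinylated histone H3(1-15) peptide monomethylated at Lys9 (75 nM) from L3MBTL1 (50 nM) was measured by AlphaScreen after a 30 min room-temperature compound incubation; cefsulodin titration served as intraplate control.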
# Pol eta inh-1 = qHTS for Inhibitors of Polymerase Eta | DNA polymerase eta (Homo sapiens), Q9Y253 | recombinant Pol eta, fluorescent DNA replication assay | Potency, µM (titrated, usually from 114 µM), inactives show top-dose activity change, negative = inhibition, usual class: inhibitors | 390,000 tested, 1.2% active; also: potency is read from the fitted curve at half-maximal effect; % is scaled to controls: 0 for no effect and ±100 for the full control effect
#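 Pol eta (10 nM) was preincubated with compounds for 15 min at room temperature, after which fluorescent replication substrate (50 nM final) was added to start the reaction. Fluorescence was read kinetically at 0 and 10 min.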
# Pol iota inh = qHTS for Inhibitors of Polymerase Iota; DNA polymerase iota (Homo sapiens), Q9UNA4; Pol iota fluorescent replication assay, 10 min; Potency, µM (top dose mostly 115 µM), without a hit: at the highest dose activity, negative = inhibition, actives largely listed as inhibitors; 390,000 tested, 1% active; AID 588590, 2011; also: potency is read from the fitted curve at half-maximal effect
#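 Fluorescent replication assay read twice, at 0 min and 10 min after adding 50 nM (final) substrate. Enzyme (10 nM) and compounds were first incubated 15 min at room temperature; enzyme-free buffer wells were negative controls.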
# POLB inh = qHTS Assay for Inhibitors of DNA Polymerase Beta. 340,000 tested, 1.3% active. Pol beta primer extension/strand displacement, fluorescence kinetic. AID 485314, 2010. P06746. Potency, µM (highest dose often 114 µM), inactives show at the top dose activity change, negative = inhibition, hits mostly inhibitors; also: potency is read from the fitted curve at half-maximal effect; % is scaled to controls: 0 for no effect and ±100 for the full control effect
#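 Human Pol beta at 10 nM; strand-displacement substrate 50 nM final. Compound exposure 15 min at room temperature before start, reaction 10 min at room temperature.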
# Pol kappa inh-1 = qHTS for Inhibitors of Polymerase Kappa | DNA polymerase kappa (Homo sapiens), Q9UBT6 | purified Pol kappa, fluorescent DNA synthesis assay, 10 min | Potency, µM (series often up to 107 µM), for inactives: at the top dose activity, negative = inhibition, actives largely listed as inhibitors | 400,000 tested, 0.53% active | AID 588579, 2011; also: potency is read from the fitted curve at half-maximal effect; % is scaled to controls: 0 for no effect and ±100 for the full control effect
#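 Activity was followed as the change in fluorescence between reads at 0 and 10 min after starting the reaction with 50 nM substrate. Beforehand, 10 nM polymerase had been preincubated with compound for 15 min at room temperature.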
# APE1 inh = qHTS Assay for Inhibitors of the Human Apurinic/apyrimidinic Endonuclease 1 (APE1) | Potency, µM (doses to about 65.8 µM), for the others: at the top dose activity change, negative = inhibition, hits mostly inhibitors | 350,000 tested, 0.35% active | recombinant APE1, TAMRA/BHQ-2 abasic DNA cleavage fluorescence;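 also: potency is read from the fitted curve at half-maximal effect; plate controls were vehicle for no effect and reference inhibitor for full effect; nearly all actives have a fitted effect of over 55% in size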
#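 Incision of a quenched TAMRA/BHQ-2 THF abasic-site duplex (50 nM) by 0.75 nM APE1, after 15 min compound preincubation, measured as fluorescence increase over three 60 s reads. Values normalized to buffer, DMSO and NSC13755 control wells.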
# GALK confirm = Confirmation Assay for Inhibitors of Human Galactokinase (GALK); shares compounds with Pol eta inh-1; 150 tested, 70% active; Potency, µM (highest dose often 115 µM), for the others: at the highest dose activity, negative = inhibition, actives largely listed as inhibitors; purified GALK, Kinase-Glo ATP depletion luminescence
# GALK redox cs = Confirmatory Assay for Inhibitors of Human Galactokinase (GALK): Phenol-HRP redox assay counterscreen | shares compounds with Pol eta inh-1 | Phenol red-HRP H2O2 redox cycling, absorbance 600 nm | Potency, µM (titrated, usually from 115 µM), for inactives: at the highest dose activity change, negative = H2O2 signal, actives largely listed as inhibitors | 150 tested, 40% active
# HEK293 tox = Secondary Assay for Inhibitors of Human Galactokinase (GALK): HEK-293 Cell Viability Assay; shares compounds with Pol eta inh-1; HEK-293 viability, ATP luminescence (CellTiter-Glo), 24/48 h; Potency, µM (doses to about 46.1 µM), for the others: at the highest dose activity change, negative = cytotoxicity, actives largely listed as inhibitors; 170 tested, 10% active; also: potency is read from the fitted curve at half-maximal effect; % is scaled to controls: 0 for no effect and ±100 for the full control effect
# Pol kappa inh-2 = qHTS for Inhibitors of Polymerase Kappa: Confirmatory Assay for Cherry-picked Compounds | shares compounds with Pol eta inh-1 | Potency, µM, most hits filed as inhibitors | purified Pol-kappa, fluorescent strand-displacement substrate | 920 tested, 76% active | AID 720501, 2013; also: potency is read from the fitted curve at half-maximal effect
# Pol eta inh-2 = qHTS for Inhibitors of Polymerase Eta: Confirmatory Assay for Cherry-picked Compounds; Potency, µM, actives largely listed as inhibitors; 2,600 tested, 64% active; AID 720502, 2013; Pol eta primer extension, TAMRA/BHQ fluorescence, 10 min; shares compounds with Pol eta inh-1; also: potency is read from the fitted curve at half-maximal effect
# * = called active by the depositor; ? = inconclusive; . = no result shown; [ ] = remark or other dose. Calls follow the shape of the dose curve; as a rule, active = well fitted curve in the direction sought with a large enough effect; inconclusive = small, poorly fitted or top-dose-only effect, or another doubt; inactive = no such curve, though single readings can be large; an effect the other way counts as inactive or inconclusive.
SMILES,L3MBTL1 block,Pol eta inh-1,Pol iota inh,POLB inh,Pol kappa inh-1,APE1 inh,Pol eta inh-2,others
CC1=C(C(=O)Nc2cccnc2)C(c2ccccc2)n2nc(SCc3ccccc3)nc2N1 (stereo not drawn),.,4%,1%,27%,-13%,.,.,
O=C(NCCCO)c1ccc2nc(-c3ccco3)c(-c3ccco3)nc2c1,28µM*,7.9µM*,10µM*,28µM*,28µM*,?,19*,Pol kappa inh-2=19*
CN(C)c1ccc(/C=C/c2cc(Cl)nc3ccccc23)cc1,.,.,49%,.,19%,.,.,
COc1ccc(/C=N/NC(=O)c2[nH]c3ccc(Cl)cc3c2-c2ccccc2)c(C(=O)O)c1OC,.,79µM*,27%,-20%,-6%,-4%,38*,
O=C(CCN1C(=O)/C(=C\c2cccs2)SC1=S)Nc1ccccn1,?,-2%,94%,-1%,-4%,-5%,.,
Cc1cc(S(=O)(=O)C(CNC(=O)COc2ccc(Cl)cc2)c2cccs2)ccc1F (stereo not drawn),.,-9%,8%,4%,-15%[60.1 µM],.,.,
O=C(CSc1nc(=O)n2cc(Cl)ccc2n1)Nc1ccc2c(c1)OCCO2,?,28µM*,-19%,.,-44%,-44%,?,
COc1ccc(OCCn2nnc3sc4c(c3c2=O)CCCC4)cc1,.,.,71µM*,11µM*,?,.,?,Pol kappa inh-2=?
Cc1cc(C(=O)Nc2sccc2C#N)c2ccccc2n1,.,45µM*,?,2%,-38%,-5%,?,
CCc1cccc(NC(=O)CCS(=O)(=O)c2ccc(Br)cc2)c1,.,25µM*,-2%,7.1µM*,0%,-15%,85*,Pol kappa inh-2=42*
Cc1ccc(C2C=C(c3ccccc3)Nc3nc(NS(=O)(=O)c4ccc(C)cc4)nn32)cc1 (stereo not drawn),.,?,6%,2%,-7%[60.1 µM],.,.,Pol kappa inh-2=?
Cc1noc(/C=C/c2cccnc2)c1[N+](=O)[O-],.,-10%,7%,0%,6%,66%,.,
O=C(COC(=O)c1ccc(Cl)nc1)NNC(=O)c1ccc(Br)cc1,-5%,-6%,24%,.,1%,-6%,.,
CCN(CC)CCNS(=O)(=O)c1ccc2[nH]cc(C(=O)O)c(=O)c2c1,?,22µM*,?,18µM*,?,?,27*,
O=C(O)Cc1ccc(NC(=O)c2ccc(NC(=O)c3ccco3)cc2)cc1,.,25µM*,45µM*,?,?,-4%,43*,
COCc1cc(CN2CCCC2)c(O)c2ncccc12,10µM*,-8%,63%,-2%,-16%,-3%,.,GALK confirm=1%;GALK redox cs=-3%;HEK293 tox=?
O=C(COC(=O)c1ccc([N+](=O)[O-])o1)Nc1ccc2c(c1)OCO2,?,?,60%,.,-20%,-37%,.,
CC(=O)Nc1ccc(C=NNc2ccc([N+](=O)[O-])cc2S(=O)(=O)Nc2ccccc2C(=O)O)cc1,0%,50µM*,?,.,-43%,?,.,Pol kappa inh-2=?
FC(F)(F)c1cc(-c2ccco2)nc(NCc2cccs2)n1,10%,?,8%,1%,-10%,-3%,.,
Cc1ccc2nc(/C(C#N)=C/c3ccccc3C(=O)O)[nH]c2c1,4%,-8%,104%,13%,-11%,9%,.,
CCOc1ccc(NC(=O)Cn2nnc(C(=O)NCCc3ccccc3)c2N)cc1,.,?,?,?,?,.,.,Pol kappa inh-2=?
N=C1/C(=C\c2coc3ccccc3c2=O)C(=O)N=C2SC(c3ccncc3)=NN12,.,2.8µM*,?,?,7.9µM*,-3%,.,GALK confirm=21µM*;GALK redox cs=5%;HEK293 tox=-5%
Cc1cc(/C=C2\SC(=S)NC2=O)c(C)n1-c1cccc(O)c1,-29%,35µM*,?,45µM*,-18%,-4%,?,
O=C(O)c1c(C(=O)O)c(-c2ccc(Cl)c(Cl)c2)n2c1CSC2,.,50µM*,?,?,-45%,-4%,.,Pol kappa inh-2=38*
COc1ccc(COC(=O)C2=C(C)NC(=O)CC2c2cccc(Cl)c2Cl)cc1 (stereo not drawn),.,-8%,-5%,1%,16%,.,.,
COc1ccc2c(C)cc(SCC(=O)NC3CCCC3)nc2c1,-1%,-2%,-1%,.,-26%,4%,.,
CC(/C=C/c1ccco1)=N/NC(=O)Cc1cccs1,?,18µM*,32µM*,22µM*,?,?,?,
CC(=O)Nc1cc(NC(C)=O)cc(C(=O)OCC(=O)c2ccc3c(c2)NC(=O)CO3)c1,-10%,-20%,?,.,-12%,22%,.,
FC(F)(F)c1cnc(C(c2ccccc2)c2ncn[nH]2)c(Cl)c1 (stereo not drawn),0%,3%,42%,5%,-14%,-1%,.,
Cc1ccc(-c2cc(C(=O)N3CC(C)CC(C)C3)c3ccccc3n2)o1 (stereo not drawn),.,79µM*,-16%,40µM*,?,-19%,76*,
